Here are results for 94 compounds from PubChem BioAssay AID743279 (National Center for Advancing Translational Sciences (NCATS), 2014).

Out of some 360,000 compounds screened, about 17,000 (4.7%) were called active. Roughly 5% stayed inconclusive and do not appear here. For the sample, actives were picked, then their nearest neighbours and some compounds at random. Values without a mark were called inactive. Rule as the data show it: active = activity change below about -50%; inconclusive = mostly about -30% to -49%; inactive = weaker than that.
% is scaled to controls: 0 for no effect and ±100 for the full control effect.

The nature of the assay: qHTS for Inhibitors of Inflammasome Signaling: IL-1-beta AlphaLISA Primary Screen. As to conditions: THP-1 LPS/ATP IL-1B secretion, 16 h; at 57.5 µM, active compounds read low. The method, boiled down:
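Secreted IL-1B measured by AlphaLISA bead assay after 16 h compound exposure of THP-1 cells; compounds (final up to 57.5 uM) added 1 h before LPS (250 ng/mL) and ATP (1.25 mM) stimulation; lower signal means less secretion.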
Consider `O=C(c1ccccc1)c1ccc(C(=O)N2CCN(c3ccccc3)CC2)cc1`, for which the activity change is -8.14%.
For `O=C(/C(=N\O)n1cncn1)c1ccc(Br)cc1Br` the value was -12.3%; for `CCOC(=O)C1C(=O)C=C(c2ccc(OC)cc2)CC1c1ccco1` (centres undefined), -62.8% (active).
`COc1ccc(CCNS(=O)(=O)c2cccc([N+](=O)[O-])c2)cc1`: the activity change was -12.5%.
The result for `C=CCN1CCN(c2ccncc2S(=O)(=O)N2CCN(C)CC2)CC1` reads -7.51%; that for `CC(C)(C)c1nc2ccccc2c(=O)n1N1C(=O)c2ccccc2C1=O`, -1.36%.
The result for `COc1ccc(C(C)=O)cc1COc1ccc(Cl)c(C)c1` reads -8.14%; that for `COc1ccc(-c2nc(N)ncc2-c2ccc(Cl)cc2)c(O)c1`, -11.3%.
For `CC(=O)Nc1cccc(Nc2nc(-c3cccs3)nc3ccccc23)c1` the value was -65.6% (active); for `COC(=O)c1c(NC(=O)COc2ccc(Cl)cc2Cl)sc2c1CC(C)(C)NC2(C)C`, -99.6% (active).
With `COc1ccc(S(=O)(=O)N(C)C[C@@H]2Oc3ccc(NS(=O)(=O)c4cn(C)cn4)cc3C(=O)N([C@@H](C)CO)C[C@@H]2C)cc1`, the activity change is -3.54%.
The result for `O=C(CCc1ccc(O)cc1)NN=Cc1cc(Br)ccc1O` reads 137%.
The result for `CCC(CC)COC(=O)C1=C(C)NC(=O)NC1c1ccc([N+](=O)[O-])cc1` (centres undefined) reads -2.87%; that for `COC(=O)[C@H](CCSC)NC(=O)Nc1ccc(OC)cc1`, 16.7%; that for `N#CC1(Nc2ccc3c4c(cccc24)CC3)CCCCC1`, 0%.
The result for `CCOc1ccc(-c2ccc(SCC(=O)N3CCOCC3)nn2)cc1` reads 71%; that for `COc1ccc(/C=C/C(=O)Nc2c(C)nn(C)c2C)cc1COc1ccc(Br)cc1`, -24.2%.
For `CNC(=O)N1c2ccccc2C=Cc2ccccc21`, the activity change was 0%.
For `O=C(c1ccc(CS(=O)(=O)c2ccccc2)o1)N1CCN(c2ccccc2)CC1` the value was 41.8%; for `COc1ccc(C(=O)N2CCCCC2c2cc(C(=O)Nc3ccc(F)c(Cl)c3)no2)cc1` (centres undefined), -4.59%.
`O=c1[nH][nH]c2c1[C@H](c1ccc(Cl)cc1)O[C@H](CCc1ccccc1)C2`: the activity change is -5.73%.
For `CC(C)(C)C(=O)CN1C2=NCCN2c2ccccc21` the value was 0%; for `COc1ccc(C(=O)COC(=O)CN2C(=O)C3CC=CCC3C2=O)c(OC)c1` (centres undefined), -15.2%.
The result for `O=C(NC1CCCC1)C1c2ccccc2OCC(=O)N1CC(F)(F)F` (centres undefined) reads 35.1%; that for `NC1=NC(c2ccc([N+](=O)[O-])cc2)N(c2ccc(F)cc2)C(N)=N1` (centres undefined), -52.3% (active); that for `COc1cccc(C(O)Cc2nc3ccccc3n2C)c1OC` (centres undefined), 11.4%.
The result for `O=C(COc1ccc(Cl)cc1)NCCS(=O)(=O)N1CCN(c2ccc(F)cc2)CC1` reads 0.652%; that for `COc1ccccc1Oc1ccc(S(=O)(=O)Nc2cccnc2)cc1`, -2.24%; that for `O=C(Nc1ccc(S(=O)(=O)NCC2CCCO2)cc1)c1ccc(F)cc1` (centres undefined), 11.6%.
With `CC(C)CC1C(=O)N(Cc2cn(Cc3ccco3)nn2)CCS(=O)(=O)N1Cc1ccc(-c2ccc(Cl)c(Cl)c2)cc1` (centres undefined), the activity change is -82.3% (active).
Regarding `COC(=O)c1sc(-c2ccc(C(C)(C)C)cc2)cc1NC(=O)/C=C/C(=O)O`, the activity change is -98.5% (active).
The result for `COc1ccc(Cl)cc1NC(=O)CN(C)C(=O)c1cn(-c2ccccc2)nc1-c1cccs1` reads -15.3%.
The result for `CNC(=S)N1CCN(c2ccccn2)CC1` reads -3.93%.
The result for `COc1ccc2nc(/N=C(\N)NC(=O)Nc3ccccc3)nc(C)c2c1` reads -80.5% (active); that for `CC(=O)Nc1cncc(-c2ccccc2CO)n1`, 5.55%.
As to `Cc1ccc2nc(-c3ccccc3)c(CC3CCCCC3)n2c1`, the activity change was -0.767%.
For `O=C(NCc1ccccc1)c1onc(CSc2ccncc2)c1C(=O)NCc1ccccc1` the value was 39.9%.
On to `C[C@H]1CN([C@@H](C)CO)C(=O)CCCn2cc(nn2)CO[C@@H]1CN(C)S(=O)(=O)c1cccs1`, for which the activity change is 7.03%.
The result for `C[C@@H]1CN([C@@H](C)CO)C(=O)CCCn2nncc2CO[C@H]1CN(C)Cc1ccc(C(F)(F)F)cc1` reads 14.2%.
For `O=C(CCc1ccccc1)Nc1ccc(NC(=O)C2CCCCC2)nc1` the value was -9.78%; for `CC(C)C1Cc2[nH][nH]c(=O)c2C(c2ccc(Cl)cc2)O1` (centres undefined), 0.108%; for `C/C(CC1CC(C)(C)OC1=O)=N/Nc1nc(-c2ccccc2)cs1` (centres undefined), -54.9% (active).
For `O=C(CSCc1ccccc1)Nc1ccccc1` the value was 0.36%.
In the case of `CSc1ccccc1NC(=O)c1ccc2c(c1)CCN2S(C)(=O)=O`, the activity change is -9.72%.
For `COc1cc(C#Cc2ccc3cc(CCCO)oc(=O)c3c2)cc(OC)c1` the value was 0%; for `Cc1ccc(C(=O)NC(C)C(c2cccs2)N2CCOCC2)cc1C` (centres undefined), -9.25%.
The result for `O=C1NC(=O)C(CCc2ccccc2)(c2ccccc2)N1` (centres undefined) reads -4.4%.
The result for `CCOC(=O)CC1C(=O)NCCN1c1nc2c(C)cccn2c(=O)c1/C=C1\SC(=S)N(C(C)CC)C1=O` (centres undefined) reads -79.5% (active); that for `CCOC(=O)/C(=N\Nc1cc(Cl)ccc1Cl)N1CCN(C)CC1`, 19%.
For the compound `COc1cc(S(=O)(=O)Nc2ncn[nH]2)ccc1Cl`, the activity change is 8.42%.
For `COc1ccccc1C(=O)Nc1ccccc1C(=O)Nc1ccccc1`, the activity change was -4.71%.
For `CN(C)CCCN(C(=O)c1ccc(S(=O)(=O)N2CCCCCC2)cc1)c1nc2cc3c(cc2s1)OCCO3` the value was -66.5% (active).
For `CCOc1ccc2[nH]c(C(=O)N/N=C/c3cccc(OC)c3OC)cc2c1` the value was 0%; for `O=C(NCc1ccc(F)cc1)c1cc(C2CCCCN2C(=O)c2ccccn2)on1` (centres undefined), 42.4%; for `CC1(Oc2ccccc2-c2ccno2)CCN(Cc2ccc(-c3ccccc3)o2)C1` (centres undefined), 5.25%.
Take `COC(=O)c1ccc2nc(-c3ccccc3)c(Cc3ccc(OC)cc3C)n2c1`: the activity change is -3.04%.
For `CC(=O)Nc1ccc(S(=O)(=O)NC(C)C(=O)OCC(=O)NC2CCCC2)cc1` (centres undefined) the value was 0%; for `Cc1ccc(S(=O)(=O)/N=C2\C=C(NS(=O)(=O)c3ccc(C)cc3)C(=O)c3ccccc32)cc1`, 57.7%; for `CC12CCCCC1=CC(=O)CC2` (centres undefined), 13.3%.
For `CC(=O)n1cc([C@H]2C=C(C(=O)N3CCOCC3)O[C@@H](OCc3ccc(CO)cc3)C2)c2ccccc21` the value was -1.15%; for `CC(=C/c1ccccc1)/C=N/NC(=O)c1cc(C)oc1C`, -1.83%; for `CCOC(=O)c1c(-c2ccccc2)oc2cc(Br)c(O)c(C=O)c12`, -98% (active).
For `COc1cc(Cl)ccc1OCc1cc(C(=O)N2CC[C@@H]3CCCC[C@H]3C2)no1` the value was -82.6% (active).
As for `CC1CN(C(=O)CCC(=O)NC2CCN(Cc3ccccc3)CC2)c2ccccc2O1` (centres undefined), the activity change is -3.91%.
For `NS(=O)(=O)c1ccc(CCNc2nc(C(F)(F)F)nc3ccccc23)cc1` the value was -29.6%; for `Cc1cccn2c(=O)c3cc(C(=O)NC4CCCCC4)sc3nc12`, -16.1%; for `O=C(Nc1cccc(-c2nc3ncccc3o2)c1)c1ccco1`, -57% (active).
`CN(C)CCN(C(=O)C1CCCCC1)c1nc2cc3c(cc2s1)OCO3`: the activity change is -5.98%.
The result for `Cc1cc(N2CCN(C)CC2)nc2ccc(NC(=S)N3CCOCC3)cc12` reads -0.695%; that for `CC(=O)Nc1ccc(NC(=O)c2ccc3c(c2)C(=O)N(c2ccccc2C)C3=O)cc1`, 0%.
The result for `O=C(c1c(Cl)cccc1Cl)N1CCN(c2cccc3[nH]ccc23)CC1` reads -73.5% (active); that for `O=[N+]([O-])c1ccccc1OCCCCN1CCCCC1`, 15.9%.
The result for `CCC1(C)COC(c2ccc(OC)c(OC)c2)OC1` (centres undefined) reads 10.5%; that for `Cc1cc([N+](=O)[O-])ccc1NC1CCCC1`, -6.41%; that for `CC1(Cc2ccccc2C#N)C(=O)Nc2ccc(-c3ccc4[nH]ccc4c3)cc21` (centres undefined), 90.5%.
Turning to `O=C(Nc1ccc(Cl)cn1)c1ccc2c(c1)OCCO2`, the activity change was 2.51%.
Regarding `CCCCn1c(N)c(N(CCOC)C(=O)CSCC(=O)Nc2cccc(C)c2)c(=O)[nH]c1=O`, the activity change was 9.86%.
For `COc1cccc2c1OCC(CN1CCN(C3CCCCC3)C(CCO)C1)=C2` (centres undefined) the value was 18.2%.
The result for `CCCCC(=O)N(C)c1c(CC)nc2c(OCc3ccc(S(C)(=O)=O)cc3)cccn12` reads 28.1%; that for `COc1ccc(-c2ccc3[nH]c4c(c3c2)CCN2C[C@H]3[C@H](C)ON(C)[C@H]3C[C@@H]42)cc1`, -18.3%.
For `CN=C(NC#N)NCCSCc1nc[nH]c1C` the value was 33.7%; for `O=C(/C(=C/c1cccc(Cl)c1)c1nc2ccccc2[nH]1)c1ccccc1`, -95.6% (active); for `O=C1c2ccncc2C(=O)N1C1CCCCC1`, -1.14%.
For the compound `Cc1ccccc1C#CC1=CC(=O)CC(C)(C)C1`, the activity change is -52.1% (active).
In the case of `CCc1cc(C(N)=O)c(NC(=O)c2ccc(OC)cc2)s1`, the activity change is -102% (active).
The result for `CCOc1ccc(CCN2C(=O)C(=O)N([C@@H](CC(C)C)CN3CCC[C@H]3CN3C(=O)C(=O)NC[C@@H]3Cc3ccccc3)C[C@@H]2CC(C)C)cc1` reads -1.26%; that for `O=C1c2cccnc2C(=O)N1Cc1cccs1`, 21.3%.
The result for `Cc1ccc([C@H]2C[C@H](O)[C@@H](n3cc(COC(=O)c4ccccc4)nn3)CN2C(=O)C2CCCCC2)cc1` reads -14.7%.
For `Cc1ccc2c(c1)C1CN(C)CCC1N2C(=S)Nc1ccc(OC(F)F)cc1` (centres undefined), the activity change is -62.4% (active).
In the case of `CSC1=N/C(=C\C=C\c2cccs2)C(=O)S1`, the activity change was -92.1% (active).
In the case of `CCc1ccc2nc(N(CCCN(C)C)C(=O)c3ccc4c(c3)OCCO4)sc2c1`, the activity change is -61.9% (active).
Regarding `COc1ccc(Cl)cc1N(CC(=O)N/N=C/c1ccc(OCC(N)=O)cc1)S(C)(=O)=O`, the activity change is 34.5%.
For `CCN(C(=O)COC(=O)c1ccccc1O)c1cccc2ccccc12` the value was -54.8% (active); for `CC(Sc1nc2c([nH]c3ccccc32)c(=O)n1C)c1ccccc1` (centres undefined), 27.7%.
